{"source": "the supplement of paper PMC9694430", "note": "“And” between values parts separate entries of the source, which are not always exact repeats. Identical values can stand only once. Counter-ions that a name gives are not always drawn."}
{"test_system": "LOC_OS03G04050-cb001", "test": "thermal shift delta Tm vs DMSO control; higher = stronger stabilization (binding)", "conditions": "12.5 µM; protein concentration 2 µM", "in_short": "(§1)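 Compounds dissolved in DMSO were added to purified rice kinase domain constructs, which had been expressed in E. coli, for differential scanning fluorimetry. Each well held 19.5 μl of 2 μM kinase in 100 mM potassium phosphate pH 7.5, 150 mM NaCl, 10% glycerol and 5 × SYPRO Orange. Fluorescence was followed from 25°C to 95°C at a rate of 0.05°C/s. Shifts in Boltzmann-fitted melting temperature are triplicate means relative to DMSO-only protein.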"}
{"smiles": "Cc1cnc(-c2cnc(NCCNc3ccc(C#N)cn3)nc2-c2ccc(Cl)cc2Cl)[nH]1", "thermal shift delta Tm": "0.11 °C and 0.6 °C"}
{"smiles": "CCN(CC)CCCCNc1ncc2cc(-c3cc(OC)cc(OC)c3)c(NC(=O)NC(C)(C)C)nc2n1", "thermal shift delta Tm": "0.67 °C"}
{"smiles": "Cn1cc(-c2ccc3nnc(C(F)(F)c4ccc5ncccc5c4)n3n2)cn1", "thermal shift delta Tm": "0.41 °C"}
{"smiles": "O=C(c1ccc(/C=C/c2n[nH]c3ccccc23)cc1)N1CCNCC1", "thermal shift delta Tm": "0.27 °C"}
{"smiles": "CN(C)C[C@@H]1CCn2cc(c3ccccc32)C2=C(C(=O)NC2=O)c2cn(c3ccccc23)CCO1", "thermal shift delta Tm": "0.36 °C"}
{"smiles": "CC1=C(C(=O)Nc2ccc3[nH]ncc3c2)C(c2ccc(F)cc2)NC(=O)N1", "note": "(stereo unspecified)", "thermal shift delta Tm": "0.57 °C"}
{"smiles": "CCc1cc(Nc2nccc(-c3c(-c4ccc(OC)c(C(=O)Nc5c(F)cccc5F)c4)nc4ccccn34)n2)c(OC)cc1N1CCC(N2CCN(S(C)(=O)=O)CC2)CC1", "thermal shift delta Tm": "0.66 °C"}
{"smiles": "CNS(=O)(=O)Nc1nccc(Cc2c(C)c3ccc(Oc4ncccn4)cc3oc2=O)c1F", "thermal shift delta Tm": "0.37 °C"}
{"smiles": "CCn1c(=O)c(-c2cc[nH]n2)cc2c(C)nc(N)nc21", "thermal shift delta Tm": "0.35 °C"}
{"smiles": "COc1cc(F)c(F)c(Nc2ccc(I)cc2F)c1NS(=O)(=O)C1(C[C@H](O)CO)CC1", "note": "[Refametinib (RDEA119, Bay 86-9766)]", "thermal shift delta Tm": "0.61 °C"}
{"smiles": "Cc1cc(C(=O)NOCCO)c(Nc2ccc(I)cc2F)n(C)c1=O", "thermal shift delta Tm": "0.19 °C"}
{"smiles": "O=C(c1cccc(Cl)c1F)N1CCN(Cc2cccc(Nc3nccs3)n2)CC1", "thermal shift delta Tm": "0.55 °C"}
{"smiles": "CC(C)n1nc(-c2ccc3oc(N)nc3c2)c2c(N)ncnc21", "thermal shift delta Tm": "0.38 °C"}
{"smiles": "C=CC(=O)Nc1cccc(Sc2nc(Nc3ccc(N4CCN(C)CC4)cc3)ncc2Cl)c1", "thermal shift delta Tm": "0.43 °C"}
{"smiles": "CC(C)n1ncnc1-c1cn2c(n1)-c1ccc(O[C@@H](C)C(N)=O)cc1OCC2", "thermal shift delta Tm": "0.37 °C"}
{"smiles": "Cc1ccc(NC(=O)c2ccc(CN3CCN(C)CC3)cc2)cc1Nc1nccc(-c2cccnc2)n1", "note": "[Imatinib (STI571)]", "thermal shift delta Tm": "0.47 °C"}
{"smiles": "CCN(CC)CCCC(C)Nc1nc(C)cc(Nc2ccc3nc(C)cc(N)c3c2)n1", "note": "(stereo unspecified)", "thermal shift delta Tm": "0.55 °C"}
{"smiles": "Cn1c(Nc2ccc(C(F)(F)F)cc2)nc2cc(Oc3ccnc(-c4ncc(C(F)(F)F)[nH]4)c3)ccc21", "thermal shift delta Tm": "0.84 °C"}
{"smiles": "Cc1c(NC(=O)c2ccc(C(C)(C)C)cc2)cccc1-c1cn(C)c(=O)c(Nc2ccc(C(=O)N3CCOCC3)cc2)n1", "thermal shift delta Tm": "0.82 °C"}
{"smiles": "CNC(=O)c1cccc(-c2ccc3c(N4CCOC[C@@H]4C)nc(N4CCOC[C@@H]4C)nc3n2)c1", "note": "[Vistusertib (AZD2014)]", "thermal shift delta Tm": "0.18 °C"}
{"smiles": "CCS(=O)(=O)c1cccc(-c2cc(C(=O)NC3CCN(C)CC3)c(C)c3[nH]c4ncc(C)cc4c23)c1", "thermal shift delta Tm": "-0.02 °C"}
{"smiles": "CCCCNc1ncc(C(=O)NCc2ccc(-n3ccnc3)cc2)c(NC2CCC(O)CC2)n1", "note": "(stereo unspecified)", "thermal shift delta Tm": "0.27 °C"}
{"smiles": "C=C(C)[C@@H]1CC[C@]2(C)CC[C@]3(C)[C@H](CC[C@@H]4[C@@]5(C)CC[C@H](O)C(C)(C)[C@@H]5CC[C@]43C)[C@@H]12", "note": "[Lupeol]", "thermal shift delta Tm": "0.67 °C"}
{"smiles": "O=C(O[C@@H]1Cc2c(O)cc(O)cc2O[C@@H]1c1cc(O)c(O)c(O)c1)c1cc(O)c(O)c(O)c1", "note": "[(-)-Epigallocatechin Gallate]", "thermal shift delta Tm": "0.68 °C"}
{"smiles": "CC[C@H](CO)Nc1nc(NCc2ccccc2)c2ncn(C(C)C)c2n1", "note": "[Roscovitine (Seliciclib,CYC202)]", "thermal shift delta Tm": "0.22 °C"}
{"smiles": "COc1ccc([C@@H]2OC[C@H]3[C@@H]2CO[C@@H]3c2ccc(O[C@@H]3O[C@H](CO)[C@@H](O)[C@H](O)[C@H]3O)c(OC)c2)cc1OC", "note": "[Forsythin]", "thermal shift delta Tm": "0.35 °C"}
{"smiles": "COc1cc2c(Oc3ccc(NC(=O)C4(C(=O)Nc5ccc(F)cc5)CC4)cc3F)ccnc2cc1OCCCN1CCOCC1", "thermal shift delta Tm": "0.79 °C"}
{"smiles": "N#Cc1c(NC(=O)c2cccc3ccccc23)sc2c1CCCC2", "note": "[JNK Inhibitor IX]", "thermal shift delta Tm": "0.41 °C"}
{"smiles": "C#Cc1cccc(Nc2ncnc3cc4c(cc23)OCCOCCOCCO4)c1", "note": "[Icotinib]", "thermal shift delta Tm": "0.58 °C"}
{"smiles": "CN1CCN(Cc2ccc(NC(=O)Nc3ccc(Oc4ccnc(N)n4)cc3)cc2C(F)(F)F)CC1", "thermal shift delta Tm": "0.12 °C"}
{"smiles": "N[C@@H]1CCCN(c2c(/C=C3\\SC(=O)NC3=O)cccc2-c2ccccc2)C1", "thermal shift delta Tm": "0.23 °C"}
{"smiles": "Cc1c[nH]c(/C=C2\\C(=O)Nc3ccccc32)c1CCC(=O)O", "thermal shift delta Tm": "0.06 °C"}
{"smiles": "N=C(N)NC(=N)NCCc1ccccc1", "note": "[Phenformin HCl]", "thermal shift delta Tm": "0.17 °C"}
{"smiles": "Cc1cc(C)c(/C=C2\\C(=O)Nc3ccccc32)[nH]1", "note": "[Semaxanib (SU5416)]", "thermal shift delta Tm": "0.69 °C"}
{"smiles": "Nc1nc(N)c2nc(-c3cccc(O)c3)c(-c3cccc(O)c3)nc2n1", "thermal shift delta Tm": "0.2 °C"}
{"smiles": "COc1cc(Nc2ncc3c(n2)-c2ccc(Cl)cc2C(c2c(F)cccc2OC)=NC3)ccc1C(=O)O", "note": "[Alisertib (MLN8237)]", "thermal shift delta Tm": "0.09 °C"}
{"smiles": "O=C(Nc1cccnc1)c1cc(-c2ccnc(F)c2)ccc1OCc1ccccc1", "thermal shift delta Tm": "0.77 °C"}
{"smiles": "Nc1ncnc2n[nH]c(Nc3ccc(F)cc3)c12", "thermal shift delta Tm": "0.25 °C"}
{"test_system": "LOC_OS03G12390-cb001", "test": "thermal shift delta Tm vs DMSO control; higher = stronger stabilization (binding)", "conditions": "12.5 µM; protein concentration 2 µM", "in_short": "as §1"}
{"smiles": "Cc1cnc(-c2cnc(NCCNc3ccc(C#N)cn3)nc2-c2ccc(Cl)cc2Cl)[nH]1", "thermal shift delta Tm": "0.22 °C and 0.78 °C"}
{"smiles": "CCN(CC)CCCCNc1ncc2cc(-c3cc(OC)cc(OC)c3)c(NC(=O)NC(C)(C)C)nc2n1", "thermal shift delta Tm": "0.06 °C"}
{"smiles": "Cn1cc(-c2ccc3nnc(C(F)(F)c4ccc5ncccc5c4)n3n2)cn1", "thermal shift delta Tm": "0.23 °C"}
{"smiles": "O=C(c1ccc(/C=C/c2n[nH]c3ccccc23)cc1)N1CCNCC1", "thermal shift delta Tm": "6.79 °C"}
{"smiles": "CN(C)C[C@@H]1CCn2cc(c3ccccc32)C2=C(C(=O)NC2=O)c2cn(c3ccccc23)CCO1", "thermal shift delta Tm": "0.08 °C"}
{"smiles": "CC1=C(C(=O)Nc2ccc3[nH]ncc3c2)C(c2ccc(F)cc2)NC(=O)N1", "note": "(stereo unspecified)", "thermal shift delta Tm": "0.72 °C"}
{"smiles": "CCc1cc(Nc2nccc(-c3c(-c4ccc(OC)c(C(=O)Nc5c(F)cccc5F)c4)nc4ccccn34)n2)c(OC)cc1N1CCC(N2CCN(S(C)(=O)=O)CC2)CC1", "thermal shift delta Tm": "0.08 °C"}
{"smiles": "CNS(=O)(=O)Nc1nccc(Cc2c(C)c3ccc(Oc4ncccn4)cc3oc2=O)c1F", "thermal shift delta Tm": "0.7 °C"}
{"smiles": "CCn1c(=O)c(-c2cc[nH]n2)cc2c(C)nc(N)nc21", "thermal shift delta Tm": "0.21 °C"}
{"smiles": "COc1cc(F)c(F)c(Nc2ccc(I)cc2F)c1NS(=O)(=O)C1(C[C@H](O)CO)CC1", "note": "[Refametinib (RDEA119, Bay 86-9766)]", "thermal shift delta Tm": "0.09 °C"}
{"smiles": "Cc1cc(C(=O)NOCCO)c(Nc2ccc(I)cc2F)n(C)c1=O", "thermal shift delta Tm": "-0.3 °C"}
{"smiles": "O=C(c1cccc(Cl)c1F)N1CCN(Cc2cccc(Nc3nccs3)n2)CC1", "thermal shift delta Tm": "0.36 °C"}
{"smiles": "CC(C)n1nc(-c2ccc3oc(N)nc3c2)c2c(N)ncnc21", "thermal shift delta Tm": "0.67 °C"}
{"smiles": "C=CC(=O)Nc1cccc(Sc2nc(Nc3ccc(N4CCN(C)CC4)cc3)ncc2Cl)c1", "thermal shift delta Tm": "2.55 °C"}
{"smiles": "CC(C)n1ncnc1-c1cn2c(n1)-c1ccc(O[C@@H](C)C(N)=O)cc1OCC2", "thermal shift delta Tm": "0.09 °C"}
{"smiles": "Cc1ccc(NC(=O)c2ccc(CN3CCN(C)CC3)cc2)cc1Nc1nccc(-c2cccnc2)n1", "note": "[Imatinib (STI571)]", "thermal shift delta Tm": "-0.05 °C"}
{"smiles": "CCN(CC)CCCC(C)Nc1nc(C)cc(Nc2ccc3nc(C)cc(N)c3c2)n1", "note": "(stereo unspecified)", "thermal shift delta Tm": "-0.21 °C"}
{"smiles": "Cn1c(Nc2ccc(C(F)(F)F)cc2)nc2cc(Oc3ccnc(-c4ncc(C(F)(F)F)[nH]4)c3)ccc21", "thermal shift delta Tm": "2.43 °C"}
{"smiles": "Cc1c(NC(=O)c2ccc(C(C)(C)C)cc2)cccc1-c1cn(C)c(=O)c(Nc2ccc(C(=O)N3CCOCC3)cc2)n1", "thermal shift delta Tm": "1.85 °C"}
{"smiles": "CNC(=O)c1cccc(-c2ccc3c(N4CCOC[C@@H]4C)nc(N4CCOC[C@@H]4C)nc3n2)c1", "note": "[Vistusertib (AZD2014)]", "thermal shift delta Tm": "-0.33 °C"}
{"smiles": "CCS(=O)(=O)c1cccc(-c2cc(C(=O)NC3CCN(C)CC3)c(C)c3[nH]c4ncc(C)cc4c23)c1", "thermal shift delta Tm": "6.67 °C"}
{"smiles": "CCCCNc1ncc(C(=O)NCc2ccc(-n3ccnc3)cc2)c(NC2CCC(O)CC2)n1", "note": "(stereo unspecified)", "thermal shift delta Tm": "2.82 °C"}
{"smiles": "C=C(C)[C@@H]1CC[C@]2(C)CC[C@]3(C)[C@H](CC[C@@H]4[C@@]5(C)CC[C@H](O)C(C)(C)[C@@H]5CC[C@]43C)[C@@H]12", "note": "[Lupeol]", "thermal shift delta Tm": "0.01 °C"}
{"smiles": "O=C(O[C@@H]1Cc2c(O)cc(O)cc2O[C@@H]1c1cc(O)c(O)c(O)c1)c1cc(O)c(O)c(O)c1", "note": "[(-)-Epigallocatechin Gallate]", "thermal shift delta Tm": "-1.02 °C"}
{"smiles": "CC[C@H](CO)Nc1nc(NCc2ccccc2)c2ncn(C(C)C)c2n1", "note": "[Roscovitine (Seliciclib,CYC202)]", "thermal shift delta Tm": "0.14 °C"}
{"smiles": "COc1ccc([C@@H]2OC[C@H]3[C@@H]2CO[C@@H]3c2ccc(O[C@@H]3O[C@H](CO)[C@@H](O)[C@H](O)[C@H]3O)c(OC)c2)cc1OC", "note": "[Forsythin]", "thermal shift delta Tm": "0.34 °C"}
{"smiles": "COc1cc2c(Oc3ccc(NC(=O)C4(C(=O)Nc5ccc(F)cc5)CC4)cc3F)ccnc2cc1OCCCN1CCOCC1", "thermal shift delta Tm": "0.18 °C"}
{"smiles": "N#Cc1c(NC(=O)c2cccc3ccccc23)sc2c1CCCC2", "note": "[JNK Inhibitor IX]", "thermal shift delta Tm": "-0.14 °C"}
{"smiles": "C#Cc1cccc(Nc2ncnc3cc4c(cc23)OCCOCCOCCO4)c1", "note": "[Icotinib]", "thermal shift delta Tm": "1.26 °C"}
{"smiles": "CN1CCN(Cc2ccc(NC(=O)Nc3ccc(Oc4ccnc(N)n4)cc3)cc2C(F)(F)F)CC1", "thermal shift delta Tm": "1.46 °C"}
{"smiles": "N[C@@H]1CCCN(c2c(/C=C3\\SC(=O)NC3=O)cccc2-c2ccccc2)C1", "thermal shift delta Tm": "-0.15 °C"}
{"smiles": "Cc1c[nH]c(/C=C2\\C(=O)Nc3ccccc32)c1CCC(=O)O", "thermal shift delta Tm": "8 °C"}
{"smiles": "N=C(N)NC(=N)NCCc1ccccc1", "note": "[Phenformin HCl]", "thermal shift delta Tm": "-0.23 °C"}
{"smiles": "Cc1cc(C)c(/C=C2\\C(=O)Nc3ccccc32)[nH]1", "note": "[Semaxanib (SU5416)]", "thermal shift delta Tm": "4.53 °C"}
{"smiles": "Nc1nc(N)c2nc(-c3cccc(O)c3)c(-c3cccc(O)c3)nc2n1", "thermal shift delta Tm": "0.79 °C"}
{"smiles": "COc1cc(Nc2ncc3c(n2)-c2ccc(Cl)cc2C(c2c(F)cccc2OC)=NC3)ccc1C(=O)O", "note": "[Alisertib (MLN8237)]", "thermal shift delta Tm": "0.11 °C"}
{"smiles": "O=C(Nc1cccnc1)c1cc(-c2ccnc(F)c2)ccc1OCc1ccccc1", "thermal shift delta Tm": "4.48 °C"}
{"smiles": "Nc1ncnc2n[nH]c(Nc3ccc(F)cc3)c12", "thermal shift delta Tm": "2.15 °C"}
